Results published in PubChem BioAssay (NCATS).
Results filed as inconclusive are left out. Unless noted, calls come from the whole dose curve; as a rule, active = well fitted curve in either direction with a large enough effect (not every such curve was filed as active); inconclusive = small, poorly fitted or top-dose-only effect, or another doubt; inactive = flat fitted curve, though single readings scatter.

What was measured:
[1] = AP1 Signaling Pathway (AID 357); settings: ME-180 AP-1-bla reporter, EGF-induced, beta-lactamase ratio, 5 h; at 17.2 µM (top of the series) unless noted;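 note: ME-180 reporter cells stimulated with EGF at its EC50 level; % is set by controls: 0 for no effect and ±100 for the full control effect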
Outline: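 In this screen, ME-180 cells in Opti-MEM with 0.5% dialyzed FBS received EC50 EGF and compound titrations for 5 h. AP-1 reporter beta-lactamase was detected via CCF4 ratio, giving AC50 for positive and negative modulators.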

[2] = NFAT Signaling Pathway (AID 444); settings: Jurkat NFAT-bla M1, carbachol, beta-lactamase ratio, 5 h; at 17.2 µM (top of the series) unless noted;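 note: carbachol stimulus at about its EC50 of 1 µM final; % is set by controls: 0 for no effect and ±100 for the full control effect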
Outline: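 Jurkat cells with NFAT-driven β-lactamase reporter and co-expressed M1 receptor, stimulated with carbachol (final 1 uM, ~EC50), compound titration, 5 h at 37 °C. CCF4 loaded 1 h at RT; 460/530 nm ratio gave %activity and AC50.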

[3] = Stat Signaling Pathway (AID 446); settings: ME-180 (cervical carcinoma) SIE beta-lactamase reporter, IL-6 stimulated, 5 h; at 17.2 µM (top of the series) unless noted;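 note: ME-180 cervical cancer cells given 40 pM IL-6 alongside compound; SIE-controlled beta-lactamase reporter measured as 460/530 nm FRET emission ratio; % is set by controls: 0 for no effect and ±100 for the full control effect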
Outline: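 FRET read-out (405 nm excitation, 460/530 nm emission) of a beta-lactamase reporter under a STAT-inducible element in ME-180 cervical carcinoma cells. Cells with compound receive 40 pM IL-6 for 5 h. Values are normalised to AC90 stimulation and AC90 JAK-inhibitor controls.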

[4] = molecular target: Glucocorticoid receptor (Homo sapiens) (UniProt P04150); assay: GR-GFP Redistribution (AID 450;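 active = compounds whose dose series gives a full or clear partial fitted curve of increased nuclear translocation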; note: potency is the fitted concentration of half-maximal effect)
Sequence of Glucocorticoid receptor (Homo sapiens) (P04150 whole entry, looked up): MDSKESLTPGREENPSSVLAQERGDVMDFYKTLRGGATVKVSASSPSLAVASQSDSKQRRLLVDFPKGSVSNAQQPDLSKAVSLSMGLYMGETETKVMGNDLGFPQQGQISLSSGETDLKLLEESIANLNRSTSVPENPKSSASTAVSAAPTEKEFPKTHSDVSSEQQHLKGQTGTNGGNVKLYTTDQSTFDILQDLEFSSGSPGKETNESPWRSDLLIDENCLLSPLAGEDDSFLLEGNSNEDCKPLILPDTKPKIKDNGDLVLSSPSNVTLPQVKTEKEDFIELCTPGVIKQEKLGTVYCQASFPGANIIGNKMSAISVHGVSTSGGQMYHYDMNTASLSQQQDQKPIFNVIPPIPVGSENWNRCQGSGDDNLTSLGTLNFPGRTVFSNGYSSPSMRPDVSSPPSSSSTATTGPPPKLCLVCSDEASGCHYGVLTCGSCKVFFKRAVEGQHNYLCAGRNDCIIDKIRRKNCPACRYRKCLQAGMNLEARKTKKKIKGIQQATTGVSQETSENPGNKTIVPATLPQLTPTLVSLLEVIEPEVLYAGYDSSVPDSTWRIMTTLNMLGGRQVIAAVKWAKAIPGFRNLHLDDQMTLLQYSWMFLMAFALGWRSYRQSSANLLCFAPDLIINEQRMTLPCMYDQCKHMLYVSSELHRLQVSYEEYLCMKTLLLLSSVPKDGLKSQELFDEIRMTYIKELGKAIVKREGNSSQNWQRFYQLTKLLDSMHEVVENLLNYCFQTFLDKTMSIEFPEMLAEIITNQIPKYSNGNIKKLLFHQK

CN=C1c2c(-c3ccccc3)c3cc(OC)ccc3n2CCN1C
inactive: activity change, negative = inhibition [1] 24.6% | activity change, negative = inhibition [2] -8.39% | activity, negative = inhibition [3] -1.77% | Potency [4] > 20.6 µM

Cc1csc(SCCn2c(Br)nc3c2c(=O)[nH]c(=O)n3C)n1
inactive: activity change, negative = inhibition [1] 1.52% | activity change, negative = inhibition [2] 4.32% | activity, negative = inhibition [3] 1.99% | Potency [4] > 20.6 µM

COc1ccc(Cn2c(O)cc(=O)[nH]c2=O)cc1
inactive: activity change, negative = inhibition [1] 27.1% | activity change, negative = inhibition [2] -0.64% | activity, negative = inhibition [3] -3.75% | Potency [4] > 20.6 µM

COc1ccc(/C(O)=C2/C(=O)C(=O)N(CCCN(C)C)C2c2ccccc2)cc1Cl (stereo not given)
inactive: activity change, negative = inhibition [1] 8.68% | activity change, negative = inhibition [2] -3.88% | activity, negative = inhibition [3] 12.1% | Potency [4] > 20.6 µM

CCOC(=O)C(C#N)C(Cc1ccccc1)c1ccco1 (stereo not given)
inactive: activity change, negative = inhibition [1] -10.1% | activity change, negative = inhibition [2] -8.09% | activity, negative = inhibition [3] -9.08% | Potency [4] > 20.6 µM

COc1ccc2c(C)nc(Nc3nc(C)cc(C)n3)nc2c1
inactive: activity change, negative = inhibition [1] -4.83% | activity change, negative = inhibition [2] -4.96% | activity, negative = inhibition [3] 7.03% | Potency [4] > 20.6 µM

O=C(O)c1cnn2c(C(F)(F)F)cc(-c3ccco3)nc12
inactive: activity change, negative = inhibition [1] 11% | activity change, negative = inhibition [2] 1.41% | activity, negative = inhibition [3] 16.2% | Potency [4] > 20.6 µM

Cc1nc2c(=O)n(C)c(=O)[nH]c2n1Cc1ccccc1
inactive: activity change, negative = inhibition [1] 10.3% | activity change, negative = inhibition [2] 14.6% | activity, negative = inhibition [3] -0.854% | Potency [4] > 20.6 µM

CC1(C)NC(=O)N(CC(O)Cn2nnc3ccccc32)C1=O (stereo not given)
inactive: activity change, negative = inhibition [1] 5.85% | activity change, negative = inhibition [2] 8.84% | activity, negative = inhibition [3] 6.79% | Potency [4] > 20.6 µM

COC(=O)c1ccc(C2/C(=C(\O)c3cccc(OC)c3)C(=O)C(=O)N2CCCN(C)C)cc1 (stereo not given)
inactive: activity change, negative = inhibition [1] 2.5% | activity change, negative = inhibition [2] 3.34% | activity, negative = inhibition [3] 5.36% | Potency [4] > 20.6 µM

COc1ccc(C(=O)Cn2c(N3CCCCC3)nc3c2c(=O)n(C)c(=O)n3C)cc1OC
inactive: activity change, negative = inhibition [1] 14.7% | activity change, negative = inhibition [2] 21% | activity, negative = inhibition [3] -0.755% | Potency [4] > 20.6 µM

CN=c1sc2ccccc2n1CC(O)COc1ccccc1 (stereo not given)
inactive: activity change, negative = inhibition [1] -17.6% | activity change, negative = inhibition [2] -17.8% | activity, negative = inhibition [3] -0.403% | Potency [4] > 20.6 µM

CC(C(=O)NC(=O)NCc1ccccc1)N1C(=O)c2ccccc2C1=O (stereo not given)
inactive: activity change, negative = inhibition [1] -0.38% | activity change, negative = inhibition [2] -0.399% | activity, negative = inhibition [3] 14.7% | Potency [4] > 20.6 µM

O=S1(=O)C[C@@H](N2CCOCC2)[C@H](N2CCOCC2)C1
inactive: activity change, negative = inhibition [1] -10.3% | activity change, negative = inhibition [2] 6.36% | activity, negative = inhibition [3] -4.63% | Potency [4] > 20.6 µM

CCOC(=O)COc1ccc(Oc2nc(C)cc(OC)n2)nn1
inactive: activity change, negative = inhibition [1] 13.9% | activity change, negative = inhibition [2] 12.6% | activity, negative = inhibition [3] -0.709% | Potency [4] > 20.6 µM

O=P(Cc1nnco1)(c1ccccc1)c1ccccc1
inactive: activity change, negative = inhibition [1] -8.6% | activity change, negative = inhibition [2] -9.88% | activity, negative = inhibition [3] -0.63% | Potency [4] > 20.6 µM

CCOC(=O)C(Oc1ccc(=O)[nH]n1)C(C)=O (stereo not given)
inactive: activity change, negative = inhibition [1] 3.6% | activity change, negative = inhibition [2] 5.95% | activity, negative = inhibition [3] 2.15% | Potency [4] > 20.6 µM

COC(=O)c1sccc1NC(=O)c1c(C)cc(=O)oc1C
inactive: activity change, negative = inhibition [1] 9.11% | activity change, negative = inhibition [2] 8.6% | activity, negative = inhibition [3] -6.64% | Potency [4] > 20.6 µM

O=S1CCCSC1c1cccnc1 (stereo not given)
inactive: activity change, negative = inhibition [1] 5.36% | activity change, negative = inhibition [2] 9.76% | activity, negative = inhibition [3] 2.7% | Potency [4] > 20.6 µM

CC/C(C)=C1\SC(N2CCN(C(C)=O)CC2)=NC1=O
inactive: activity change, negative = inhibition [1] 2% | activity change, negative = inhibition [2] 5.99% | activity, negative = inhibition [3] 8.03% | Potency [4] > 20.6 µM

C=CCNc1sc(C(=O)C2CC2)c(N)c1C#N
inactive: activity change, negative = inhibition [1] -5.75% | activity change, negative = inhibition [2] 4.81% | activity, negative = inhibition [3] -6.27% | Potency [4] > 20.6 µM

CCCCc1nc2n[nH]c(N)c2c2c1CCCC2
inactive: activity change, negative = inhibition [1] 20.3% | activity change, negative = inhibition [2] 1.99% | activity, negative = inhibition [3] 7.03% | Potency [4] > 20.6 µM

COc1ccc(CN(C)CCc2ccccn2)c(OC)c1OC
inactive: activity change, negative = inhibition [1] -14.2% | activity change, negative = inhibition [2] -17.4% | activity, negative = inhibition [3] 11.1% | Potency [4] > 20.6 µM

CN=c1sc2ccccc2n1CC(O)COCc1ccco1 (stereo not given)
inactive: activity change, negative = inhibition [1] -8.62% | activity change, negative = inhibition [2] 1.06% | activity, negative = inhibition [3] -2.56% | Potency [4] > 20.6 µM

CCCCOc1ccc(C(=O)N2CCCC2C(=O)O)cc1 (stereo not given)
inactive: activity change, negative = inhibition [1] -0.0169% | activity change, negative = inhibition [2] -4.49% | activity, negative = inhibition [3] 9.6% | Potency [4] > 20.6 µM
